The results in this text go back to PubChem BioAssay AID1240 (Sanford-Burnham Center for Chemical Genomics, 2008).

In all, about 50,000 compounds went through this assay and about 800 (1.6%) showed an effect of 50% or more. Only a selection was taken, and strong results are over-represented in it overall.

The target in this experiment is Bcl-2-like protein 10 (Homo sapiens) (UniProt Q9HD36). The experiment can be described thus: Phenotype converters, Bcl-B/TR3 peptide binding displacement, primary biochemical FP (AID 1240).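 Note: 0% = Bcl-B with tracer peptide and DMSO and 100% = tracer peptide lacking Bcl-B.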 Particulars: GST-Bcl-B / FITC-TR3 peptide fluorescence polarization; stronger effect = higher value; compound at 3.75 mg/L.
Sequence of Bcl-2-like protein 10 (Homo sapiens) (Q9HD36 whole entry, looked up): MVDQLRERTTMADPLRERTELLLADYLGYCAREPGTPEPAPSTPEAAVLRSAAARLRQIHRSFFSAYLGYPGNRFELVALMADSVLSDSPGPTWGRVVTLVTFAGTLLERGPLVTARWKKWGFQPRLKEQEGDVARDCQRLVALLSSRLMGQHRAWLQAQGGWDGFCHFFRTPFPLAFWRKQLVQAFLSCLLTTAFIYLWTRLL
In the case of `CCOc1ccc(N(CC(=O)N2CCOCC2)S(=O)(=O)c2ccc(SC)cc2)cc1`, the displacement is -1.3%.
With `C=CCOc1ccc(Cl)cc1/C=C1/SC(=S)NC1=O` the figure was -2.6%; with `CCOC(=O)C1=C(C)N=c2s/c(=C\c3ccc(OC)cc3)c(=O)n2C1c1ccc(Cl)cc1` (stereo not drawn), 18.8%.
For the molecule `O=C(NC1C2CC3CC(C2)CC1C3)c1ccccc1F` (stereo not drawn), the displacement is 4.9%.
Take `O=C(Nc1ccc2nn(-c3ccc(Cl)cc3)nc2c1)c1ccccn1`: the displacement came to 91%.
`C=CCn1c(Cc2ccccc2)n[nH]c1=S`: the displacement was -5.1%.
For the molecule `O=C1NC(=O)N(c2ccc(Br)cc2)C(=O)/C1=C/c1ccc(-c2cccc([N+](=O)[O-])c2)o1`, the displacement came to 138%.
With `CCOc1ccc(C(=O)Nc2cccc(-c3nc4cc(C)ccc4o3)c2C)cc1`, the displacement was 17.4%.
For the molecule `Oc1c(Cl)cc(Cl)cc1C=Nc1cccc(C(F)(F)F)c1`, the displacement was 2.4%.
Under `CCOc1ccc(/C=C(/C#N)c2nc(-c3ccc(Br)cc3)cs2)c(OCC)c1` stands 38.9%; under `O=S(=O)(c1ccc2ccccc2c1)N1CCC(Cc2ccccc2)CC1`, -21.4%; under `Cc1ccc(NC(=O)c2cc3cc([N+](=O)[O-])ccc3oc2=O)cc1`, 13.5%.
With `Cc1c(NC(=O)CCCN2C(=O)/C(=C/c3ccccc3)SC2=S)c(=O)n(-c2ccccc2)n1C` the figure was 1.5%.
Regarding `COC(=O)C1=C(C)N=c2s/c(=C/c3ccc(F)cc3)c(=O)n2C1c1ccc(OC)cc1` (stereo not drawn), the displacement was 5.7%.
As to `O=C1S/C(=C/c2ccc(-c3cccc([N+](=O)[O-])c3)o2)C(=O)N1c1ccccc1`, the displacement came to 111%.
Under `Cc1ccccc1-n1c(O)c(C=NCCCn2ccnc2)c(=O)[nH]c1=O` stands -3.4%.
Take `CC1=NN(c2ccc(S(N)(=O)=O)cc2)C(=O)/C1=C\c1ccc(-c2ccc(C)c(Cl)c2)o1`: the displacement was 4%.
In the case of `CC(C)C1=NN2C(=N)/C(=C/c3ccc(-c4cccc(C(=O)O)c4)o3)C(=O)N=C2S1`, the displacement was determined as -26.4%.
For the molecule `Cc1c(-c2nc(-c3ccncc3)no2)cccc1[N+](=O)[O-]`, the displacement amounted to 0.7%.
Take `O=C(O)CCN1C(=O)/C(=C/c2ccc(-c3ccc([N+](=O)[O-])cc3)o2)SC1=S`: the displacement was -59.7%.
For the molecule `CCc1ccc(N2C(=O)NC(=O)/C(=C\c3ccc(OCC(=O)O)c(OC)c3)C2=O)cc1`, the displacement was found to be 9.9%.
In the case of `O=C(COc1ccc2ccc(=O)oc2c1)OCc1ccccc1`, the displacement was 10.9%.
On to `NNC(=O)CSc1nc2ccccc2n1Cc1ccccc1`, for which the displacement was -9.6%.
With `Oc1ccccc1N=Cc1c(O)c(I)cc2oc3c(c12)CCCC3`, the displacement was found to be 130%.
`COc1cccc(-c2csc(-c3cc4cccc(OC)c4oc3=O)n2)c1`: the displacement is -23.1%.
Consider `C=CCOc1ccc(/C=C2\C(=O)C(C(=O)OC)=C(C)N2c2ccc(C)cc2)cc1`, for which the displacement is -24.7%.
With `CC(C)CN1C(=O)/C(=C/c2ccccc2F)SC1=S`, the displacement is 10.4%.
With `COc1ccc(C(=O)Nc2ccc(N(C)C)cc2)cc1`, the displacement turned out to be 6%.
Under `Cn1c(-c2cc3ccc(O)c(CN4CCOCC4)c3oc2=O)nc2ccccc21` stands 19.1%; under `COc1ccc(/C=C/C(=O)NCc2ccc(C)cc2)cc1OC`, 9.4%; under `CCc1ccc2oc(-c3ccc(C)c(NC(=O)c4cc(OC)cc(OC)c4)c3)nc2c1`, 13.4%.
Under `O=C(c1ccccc1)N1CC(=O)N2CCc3ccccc3C2C1` (stereo not drawn) stands 1%.
Consider `COc1ccc(N2C(=O)NC(=O)/C(=C\c3cc(C)n(-c4ccc(N5CCOCC5)cc4)c3C)C2=O)cc1`, for which the displacement is 15.9%.
Consider `Cc1cc(=O)oc2cc(OCC(=O)OC(C)C)ccc12`, for which the displacement worked out at 1.9%.
For `Cc1cc(C(=O)Nc2cccc(C)c2C)ccc1[N+](=O)[O-]`, the displacement is 15.9%.
As for `N#CC(C#N)=C/C(=C/C(C#N)C#N)c1ccccc1`, the displacement came to 109%.
Under `O=C(NC(=S)Nc1ccc(Cl)c(-c2nc3ccccc3s2)c1)c1ccco1` stands 5.8%; under `COC(=O)C1=C(C(=O)OC)SC(=C2C(=S)C(C)(C)N(C(=O)c3cccc(C)c3)c3cc(OC)ccc32)S1`, -7.2%.
For `COc1ccc(/C=C2/SC(=S)NC2=O)cc1OCc1ccc(Cl)cc1`, the displacement was 4.2%.
As for `COc1ccc(C2SCC(=O)N2CCc2ccc(OC)c(OC)c2)c(OC)c1` (stereo not drawn), the displacement was -6.4%.
Consider `COc1ccc(C(=O)Nc2ccc(O)c(-c3nc4cc(Cl)ccc4o3)c2)cc1`, for which the displacement stood at 40.1%.
On to `Cc1cc(/C=C2/NC(=S)NC2=O)c(-c2ccccc2)n1-c1ccccc1`, for which the displacement was -14.7%.
`O=C(O)c1cccc2c1NC(c1ccc(Cl)cc1)C1CC=CC21` (stereo not drawn): the displacement was 148%.
As to `Cc1ccc(N2C(=O)NC(=O)/C(=C\c3ccc(-c4ccc(C)c([N+](=O)[O-])c4)o3)C2=O)cc1`, the displacement turned out to be 151%.
On to `O=c1oc2ccc(Br)cc2cc1-c1nc(-c2ccc([N+](=O)[O-])cc2)cs1`, for which the displacement worked out at -7.2%.
Turning to `CCN1C(=O)/C(=C\c2ccc(OCc3ccccc3Cl)cc2)SC1=S`, the displacement came to 15.9%.
For `O=C(CNc1ccc2ccccc2c1)N/N=C/c1ccc(Br)c([N+](=O)[O-])c1`, the displacement is -4.4%.
For `CCN1C(=O)c2cccc3c(S(=O)(=O)N(C)C)ccc1c23`, the displacement is 6.6%.
`COc1ccc(Cl)cc1C(=O)Nc1nc(-c2ccc(Cl)cc2Cl)cs1`: the displacement was 9.7%.
`O=C(/C=C/c1ccc(-c2cccc([N+](=O)[O-])c2)o1)c1ccc(F)cc1`: the displacement was found to be 3.4%.
Consider `O=C(c1cccc(I)c1)N1CCN(c2ccccn2)CC1`, for which the displacement came out at 6.9%.
Turning to `CC(=O)Nc1ccc(-c2nc3ccc(C)cc3s2)cc1`, the displacement is -3.9%.
Regarding `CCOc1cc(/C=C2/SC(N)=NC2=O)ccc1OCc1ccc(F)cc1`, the displacement came to -15.9%.
Consider `Cc1ccc(/C(O)=C/c2nc3ccc([N+](=O)[O-])cc3oc2=O)o1`, for which the displacement was -6.6%.
Regarding `N#C/C(=C/c1cccc(Cl)c1)c1nc(-c2ccc(Cl)cc2)cs1`, the displacement is -4.7%.
For `CSc1ccc(/C=C(\NC(=O)c2ccc(C)cc2)C(=O)Nc2cccc(F)c2)cc1`, the displacement came out at 127%.
As to `O=S(=O)(Nc1ccc(SC(F)F)cc1)c1cccc2cccnc12`, the displacement amounted to 1.7%.
With `CCOC(=O)C1=C(C)N=c2s/c(=C\c3ccc(NC(C)=O)cc3)c(=O)n2C1c1ccc(OC)cc1` (stereo not drawn) the figure was 116%.
As to `Cc1nc2cc(-c3ccc(F)cc3)[nH]n2c(=O)c1C`, the displacement is -7.3%.
In the case of `CCOc1ccc(C(=O)Nc2cccc3nsnc23)cc1Cl`, the displacement came to 30.9%.
As for `CC1=C(C(=O)OCC(F)(F)F)C(c2ccccc2)NC(=O)N1` (stereo not drawn), the displacement worked out at 7.2%.
For `COC(=O)c1cc(-c2ccc(C)cc2)nc2ccccc12`, the displacement turned out to be 2.1%.
Take `COC(=O)c1ccc(NC(=O)CC2Nc3ccccc3NC2=O)cc1` (stereo not drawn): the displacement was 108%.
With `Cc1cc(Cl)ccc1OCC(N)=O` the figure was -0.8%; with `Oc1cc(OCc2ccccc2Cl)ccc1-c1[nH]ncc1-c1ccccc1`, 77.4%.
With `O=c1[nH]c(=O)n(-c2cccc(Cl)c2)c(O)c1C=NCCCn1ccnc1` the figure was 142%; with `CC(C)(CN1CCOCC1)NS(=O)(=O)c1ccc(Cl)cc1`, 7.4%; with `Cc1cc2nc(-c3ccc(NC(=O)COc4ccccc4[N+](=O)[O-])cc3)oc2cc1C`, -0.7%.
Take `O=C1/C(=C\Nc2ccccc2O)CCc2ccccc21`: the displacement is 3.8%.
With `C=CCN1C(=O)/C(=C\c2ccc(-c3cc(Cl)cc(Cl)c3)o2)SC1=S`, the displacement is 1.7%.
`O=C(Nc1ccccc1C(=O)O)c1ccc(N2C(=O)C3C4C=CC(C4)C3C2=O)cc1` (stereo not drawn): the displacement stood at -3.6%.
For `N#C/C(=N\Nc1ccccc1)c1nc(-c2ccc(F)cc2)cs1`, the displacement was determined as 127%.
`CCOc1ccccc1N(CC(=O)NC1CCCCC1)S(=O)(=O)c1ccccc1`: the displacement was determined as 10.8%.
For the molecule `Cc1nn(-c2ccccc2)c2sc(C(=O)N/N=C/c3cc4c(cc3[N+](=O)[O-])OCO4)cc12`, the displacement stood at -1.4%.
As to `O=C(/C=C/c1ccc(-c2cccc([N+](=O)[O-])c2)o1)c1ccco1`, the displacement stood at 79.3%.
Under `O=C(CCN1C(=O)/C(=C/c2cccs2)SC1=S)Nc1ccccn1` stands 126%; under `COc1ccc(/C=C2/SC(=Nc3ccc(F)cc3)NC2=O)c(OC)c1`, 11.6%; under `CC1=C(C(=O)OC(C)C)C(c2ccccc2Cl)C2=C(CCCC2=O)N1` (stereo not drawn), 0%.
As for `COc1ccc(CCNC(=O)/C=C\c2ccccc2)cc1OC`, the displacement is 6.7%.
For `CC1=C(C(=O)Nc2ccc(Cl)cc2)C(c2ccc([N+](=O)[O-])cc2)NC(=O)N1` (stereo not drawn), the displacement was 124%.
On to `C=CCN1C(=O)/C(=C/c2cccc(OCc3ccccc3Cl)c2)SC1=S`, for which the displacement was -4.4%.
As to `CN1C(=O)/C(=C\c2cn(Cc3ccccc3)c3ccccc23)SC1=S`, the displacement came out at 8.3%.
`O=C1OC(/C=C/c2ccccc2)=NC/1=C/c1ccccc1`: the displacement came to 13.6%.
On to `CCOC(=O)C1=C(O)CSC1=Nc1ccc(C)cc1`, for which the displacement was -15.6%.
Take `Cc1ccc(/C=C2\SC(=S)N(c3ccc(C)c(C)c3)C2=O)o1`: the displacement was 14.9%.
Under `CC(O)c1cccc(NC(=O)c2nn3c(c2Cl)NC(c2ccco2)CC3C(F)(F)F)c1` (stereo not drawn) stands -0.1%; under `CCN1CCN(Cc2c(O)ccc3ccccc23)CC1`, 13.6%; under `Cc1nc(-c2ccccc2)c2c(=O)cc[nH]c2n1`, 15.4%.
For `Cc1cc(C)cc(N2C(=O)NC(=O)/C(=C\c3ccccc3C)C2=O)c1`, the displacement is 6.3%.
Take `CCCSc1nnc2n(-c3ccc(OC)cc3)c(=O)c3c4c(sc3n12)CCCC4`: the displacement was 34.9%.
Turning to `O=C(C1CCCC1)N1CCN(c2ccc(F)cc2)CC1`, the displacement is -0.9%.
For `O=S(=O)(c1ccc(C=Nc2ccc(Br)cc2)cc1)c1ccc(C=Nc2ccc(Br)cc2)cc1`, the displacement was -8.7%.
Under `CN(C)c1ccc(/C=N/NC(=O)Cn2c3ccccc3c(=O)c3ccccc32)cc1[N+](=O)[O-]` stands 2.3%.
As to `O=C(Nc1ccc(N2CCOCC2)cc1)c1ccc(-c2ccc(Cl)cc2Cl)o1`, the displacement was -4.5%.
In the case of `Cc1ccccc1NC(=O)C1CC(=O)N(c2ccccc2)C1` (stereo not drawn), the displacement is 6.2%.
As to `CCOC(=O)C1=C(N)Oc2ccc3ccccc3c2C1c1ccc(Cl)cc1` (stereo not drawn), the displacement worked out at -10.4%.
For the molecule `CCCOc1ccc(/C=C2N=C(/C=C/c3ccccc3)OC/2=O)cc1OC`, the displacement turned out to be 166%.
As for `CCOc1ccc(/C=c2\sc3nc4ccccc4n3c2=O)cc1Cl`, the displacement is 19.1%.
With `O=C(CN1C(=O)/C(=C/c2ccccc2)SC1=S)Nc1cccc(Br)c1`, the displacement is 11.9%.
Take `COc1ccc(C)cc1NC(=O)COc1ccc(Cl)cc1C`: the displacement was found to be -5.2%.
With `CC(=O)Nc1cccc(-c2nc3cc(C)ccc3o2)c1C`, the displacement is 99.7%.
For `COc1ccc(/C=C2/C(=N)N3N=C(C(C)C)SC3=NC2=O)cc1OC`, the displacement stood at 133%.
On to `COc1cc(/C=c2\sc3nc4ccccc4n3c2=O)cc(Br)c1OCc1ccccc1F`, for which the displacement is 13.9%.
